The values below come from PubChem BioAssay AID588342 (National Center for Advancing Translational Sciences (NCATS), 2011).

Among all 360,000 compounds or so, about 25,000 (6.9%) were called active. Entries that show only a call come without a potency. About 9% were inconclusive and are not listed. The sample holds actives, similar compounds and a random draw of the others, so the mix is not that of the screen. Calls follow the shape of the dose curve; as a rule, active = well fitted inhibition curve with a large enough effect; inconclusive = small, poorly fitted or top-dose-only effect; inactive = flat fitted curve, though single readings scatter.
Potency is read from the fitted curve at half-maximal effect.

Luciferin 4-monooxygenase (Photinus pyralis), sequence (P08659 whole entry, looked up): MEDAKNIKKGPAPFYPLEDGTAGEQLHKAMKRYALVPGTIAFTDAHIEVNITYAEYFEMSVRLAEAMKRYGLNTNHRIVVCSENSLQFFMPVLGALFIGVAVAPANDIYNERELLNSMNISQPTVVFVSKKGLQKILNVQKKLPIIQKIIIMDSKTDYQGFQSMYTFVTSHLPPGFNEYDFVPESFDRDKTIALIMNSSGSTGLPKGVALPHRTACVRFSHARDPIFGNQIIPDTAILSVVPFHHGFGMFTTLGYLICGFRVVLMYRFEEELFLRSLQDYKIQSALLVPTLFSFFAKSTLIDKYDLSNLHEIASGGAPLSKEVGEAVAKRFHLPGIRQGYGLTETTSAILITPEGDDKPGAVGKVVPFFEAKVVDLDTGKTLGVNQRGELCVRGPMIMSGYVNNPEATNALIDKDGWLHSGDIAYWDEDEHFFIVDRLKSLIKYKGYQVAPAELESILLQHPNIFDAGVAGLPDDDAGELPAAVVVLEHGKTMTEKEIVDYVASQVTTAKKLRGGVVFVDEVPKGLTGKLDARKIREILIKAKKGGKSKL

This test concerns the target Luciferin 4-monooxygenase (Photinus pyralis) (UniProt P08659). The test can be described thus: qHTS profiling assay for firefly luciferase inhibitor/activator using purifed enzyme and Km concentrations of substrates (counterscreen for miR-21 project). Also: nearly all actives have a fitted effect of over 55% in size. As to conditions: purified FLuc, luminescence inhibition; series mostly up to 57.5 µM. The gist of the method:
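Biochemical qHTS of compounds, final roughly 60 µM downward over six points, against 10 nM purified firefly luciferase using Km concentrations of substrates (10 uM D-luciferin, 10 uM ATP) in Tris acetate pH 7.5 buffer; luminescence output.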
In general terms: In qHTS, concentration-response curves come from the screen itself.
Regarding `Cc1nn(C)cc1/C=C1\CCC/C(=C\c2cn(C)nc2C)C1=O`, the Potency is 26.9 µM (active). `CC(C)NC(=O)C1CCC(Cn2c(=O)c3sccc3n(Cc3ccc(F)cc3)c2=O)CC1` (stereo not drawn): the Potency result was “inactive”. For `CCCCNC(=O)c1cc(-c2ccc(Cl)c(Cl)c2)on1` the value was “inactive”; for `COc1ccc(CCNC(=O)c2nn(C)c3c2CSc2ccccc2-3)cc1OC`, “inactive”; for `CCn1c(SCC(=O)N/N=C/C=C/c2ccccc2[N+](=O)[O-])nnc1-c1ccccc1`, “inactive”. The same measure for `COc1ccc(/C=C/C(=O)Nc2ccc(C34CC5CC(CC(O)(C5)C3)C4)cc2)cc1OC`: 0.601 µM (active); for `CCOc1ccc(Nc2c(S(=O)(=O)c3ccccc3)cnc3ccccc23)cc1`: “inactive”; for `COc1cccc(CNCCSc2nnnn2C)c1OCc1ccccc1Cl`: “inactive”. For `Cc1ccc(C)c(Cn2c(C(=O)O)c(CNCc3cccs3)c3ccccc32)c1` the value was “inactive”.

`Cc1cc(NC(=O)CSc2nnc(Nc3ccccc3F)s2)no1`: the Potency entry was “inactive”.

Take `Cc1ccc(-n2c(C)cc(/C=N\NC(=O)CC(=O)NC(C)C)c2C)cc1`: the Potency was 13.5 µM (active).

Consider `Cc1ccc2[nH]c(=O)c(CC(=O)O)c(-c3ccccc3)c2c1`, for which the Potency entry was “inactive”.

Consider `CCOc1cc(/C=C/C(=O)OCC(=O)NCCN2C(=O)CSC2=O)ccc1OCC(C)C`, for which the Potency entry was “inactive”.

Regarding `Cc1ccc(S(=O)(=O)N(CC(=O)Nc2ccc(Cl)cc2Cl)c2ccccc2C)cc1`, the Potency result was “inactive”. Take `COc1ccc(-c2nn3c(-c4ccc(OC)cc4)nnc3c3ccccc23)cc1`: the Potency result is “inactive”. The same measure for `Cc1ccc(C(=O)Nc2ccc(OCc3cc(=O)n4c5c(sc4n3)CCCC5)cc2)cc1`: “inactive”. Regarding `O=C(COc1ccc(Cl)cc1)Nc1ccccc1OCc1cc(=O)n2ccccc2n1`, the Potency entry is “inactive”. The same measure for `CCOc1cc2[nH]c(=O)n(Cc3ccc(C(=O)NCCN(CC)CC)cc3)c(=O)c2cc1OCC`: “inactive”; for `Cc1ccc(-c2nnc(SCC(=O)NCc3ccccc3)nc2-c2ccc(C)cc2)cc1`: “inactive”.

With `CCC(=O)N1c2ccc(S(=O)(=O)CCC(=O)N3CCN(c4ccccc4)CC3)cc2CC1C` (stereo not drawn), the Potency result is “inactive”. `Cc1c(Cl)cccc1NC(=O)Nc1ccc(C(=O)N2CCCC2)cc1`: the Potency is 5.36 µM (active). For `CCOC(=O)c1ccc(CN(Cc2ccccc2)S(=O)(=O)c2ccc(Cl)cc2)cc1` the value was “inactive”. For `CCOc1ccc(Nc2nc3c(S(=O)(=O)c4cccc(Cl)c4)nnn3c3ccsc23)cc1` the value was “inactive”; for `O=C1/C(=C/c2ccc3c(c2)OCO3)Oc2cc(OCC(=O)N3CC(O)C[C@H]3C(=O)O)ccc21` (stereo partly drawn), 0.757 µM (active). For `CCC1CCCCN1S(=O)(=O)c1ccc(NC(=O)c2cc(=O)c3ccccc3o2)cc1` (stereo not drawn) the value was “inactive”. Regarding `CC(C)C(=O)Nc1cccc(C(=O)Nc2ccc3c(c2)OCO3)c1`, the Potency is 8.49 µM (active). With `CCc1cc2c(=O)c(-c3ccon3)c(N)oc2cc1OC`, the Potency is 2.39 µM (active). For `O=C(CSc1nc2ccccc2c(=O)n1CCCO)NC1CC1` the value was “inactive”; for `O=C(NC(=S)Nc1ccc(S(=O)(=O)N2CCOCC2)cc1)c1ccccc1[N+](=O)[O-]`, “inactive”.

Regarding `COc1ccc(NC(=O)Cn2c(=O)n(CCC(C)C)c(=O)c3cccnc32)cc1Cl`, the Potency result is “inactive”. The same measure for `COc1ccccc1N1CCN(C(=O)C2Cc3ccccc3CN2C(=O)c2ccco2)CC1` (stereo not drawn): “inactive”; for `CC(C)(C)C(=O)Nc1ccc(C(=O)N/N=C/c2ccccc2OC(=O)c2ccc(Cl)cc2Cl)cc1`: “inactive”. Turning to `CCOc1ccccc1CNC(=O)C1CCCN(S(=O)(=O)c2ccc3c(ccn3C)c2)C1` (stereo not drawn), the Potency result is “inactive”.

In the case of `CCN(C(=O)CSc1nnc(-c2ccc(OC(F)F)cc2)n1N)C1CCS(=O)(=O)C1` (stereo not drawn), the Potency result is “inactive”. The same measure for `COc1ccc(NS(=O)(=O)c2cc(NC(=O)/C=C/c3cc(OC)c(OC)c(OC)c3)ccc2N2CCCCC2)cc1`: “inactive”; for `c1ccc(-n2nc3ccccc3n2)cc1`: 19 µM (active). Turning to `O=C(Nc1cc2ccccc2oc1=O)C1CCCCC1`, the Potency was 2.39 µM (active). For `Cc1cc2n(n1)C(c1cc(C(C)(C)C)c(O)cc1O)Nc1ccccc1-2` (stereo not drawn) the value was “inactive”; for `COc1ccc(C2C(C(C)=O)=C(O)C(=O)N2c2nccs2)cc1` (stereo not drawn), “inactive”. For `NCCCCCC(=O)N/N=C/c1ccc2nccnc2c1` the value was “inactive”; for `Cc1cccc(NC(=O)CN(c2ccc(C(C)C)cc2)S(=O)(=O)c2c(C)nn(C)c2C)c1C`, “inactive”; for `CC1CCCCN1Cc1c(O)ccc2c(=O)c(-c3cccc(Cl)c3)c(C(F)(F)F)oc12` (stereo not drawn), “inactive”.

For `COc1ccc(C2(Nc3cccc(F)c3)C(=O)c3ccccc3C2=O)cc1`, the Potency result was “inactive”. For `O=S(=O)(c1cccc(-c2nnc3n2CCCCC3)c1)N1CCOCC1` the value was “inactive”; for `COc1ccc(OC)c(CN2CCN(C(=O)CNC(=O)c3cc(C)cc(C)c3)CC2)c1`, “inactive”.

As for `O=C(COC(=O)C1(c2ccc(F)cc2)CCCC1)N1CCNC1=O`, the Potency entry was “inactive”. For `CC(=O)c1cccc(Nc2ccc3cc(S(=O)(=O)N4CCC(C)CC4)ccc3n2)c1` the value was “inactive”; for `O=C(/C=C\NCC(=O)c1ccccc1)c1ccccc1`, 12 µM (active); for `CN(C)c1ccc(/C=N/NC(=O)C(O)c2ccc(Br)cc2)cc1` (stereo not drawn), “inactive”.

`Cn1cc(S(=O)(=O)Nc2ccc(Cl)cc2Cl)c(=O)n(C)c1=O`: the Potency entry is “inactive”. The same measure for `CNC(=O)C1CC(=O)N(c2ccc(OCC(=O)Nc3ccccc3C)cc2)C1` (stereo not drawn): “inactive”; for `CCCc1cc(-c2n[nH]c(=S)n2Cc2ccccc2)cs1`: “inactive”; for `COc1ccc(NC(=S)N2N=CCC2c2ccccc2)cc1` (stereo not drawn): 4.78 µM (active). For `COc1ccc(Cn2cc(C(=O)c3ccc(C)cc3)c(=O)c3cc(OC)c(OC)cc32)cc1` the value was “inactive”. The same measure for `Cc1cc(NS(=O)(=O)c2ccc3oc(=O)c4ncn(C)c4c3c2)ccc1Br`: “inactive”; for `CCc1c(C)nc2cc(-c3cccs3)[nH]n2c1=O`: 16.9 µM (active). For the compound `CCN(CC(=O)Nc1ccccc1OC)C(=O)CC1CC2CCC1C2` (stereo not drawn), the Potency entry was “inactive”. For `Cc1onc(C(=O)NN)c1-c1csc(COc2ccccc2)n1` the value was “inactive”; for `O=C(NCc1ccco1)c1cccn2c(=O)c3c4c(sc3nc12)CCCC4`, “inactive”. The same measure for `O=S(=O)(O)Oc1c[nH]c2ccccc12`: 12 µM (active); for `O=C(Nc1ccccc1C(=O)O)c1cc(S(=O)(=O)N2CCCCC2)cs1`: 23.9 µM (active); for `Cc1cc(C(F)(F)F)n2ncc(-c3ccccc3)c2n1`: “inactive”. For `Cc1ccc(S(=O)(=O)N(C)C)cc1NC(=O)CN1c2cccc3cccc(c23)S1(=O)=O` the value was “inactive”; for `COc1cccc(OC)c1OCCN1CCN(C(=O)c2ccco2)CC1`, “inactive”. For the compound `CCc1ccc(CN(C)Cc2nc(Cc3ccccc3)no2)nc1`, the Potency entry is “inactive”.

Take `COc1ccc(C(=O)Nc2ccc(-n3nncc3C(C)(C)C)cc2)cc1`: the Potency result was “inactive”. Turning to `O=C(OCc1nnc(-c2ccccc2)o1)c1cc(=O)[nH]c2ccccc12`, the Potency entry is “inactive”. The same measure for `Cc1cccc(N2CCN(C(=O)Cn3ncc4c5ccccc5n(C)c4c3=O)CC2C)c1` (stereo not drawn): “inactive”.
